Data reported in PubChem BioAssay (NCATS).
Records with an inconclusive call do not appear. Active and inactive are the calls of the source. Unless noted, the call rests on the fitted dose curve; in most records, active means well fitted curve in the direction sought with a large enough effect; inconclusive means small, poorly fitted or top-dose-only effect, or another doubt; inactive means no such curve, though single readings can be large; an effect the other way counts as inactive or inconclusive.

Tests used:
[1] = target: Lysosomal acid glucosylceramidase (Homo sapiens) (UniProt P04062); test: Glucocerebrosidase-p2 (AID 348; in the data active means potency below about 10 µM; further: potency means the concentration at half of the fitted maximal effect); conditions: purified GBA, blue fluorogenic substrate, 40 min
Sequence of Lysosomal acid glucosylceramidase (Homo sapiens) (P04062 whole entry, looked up): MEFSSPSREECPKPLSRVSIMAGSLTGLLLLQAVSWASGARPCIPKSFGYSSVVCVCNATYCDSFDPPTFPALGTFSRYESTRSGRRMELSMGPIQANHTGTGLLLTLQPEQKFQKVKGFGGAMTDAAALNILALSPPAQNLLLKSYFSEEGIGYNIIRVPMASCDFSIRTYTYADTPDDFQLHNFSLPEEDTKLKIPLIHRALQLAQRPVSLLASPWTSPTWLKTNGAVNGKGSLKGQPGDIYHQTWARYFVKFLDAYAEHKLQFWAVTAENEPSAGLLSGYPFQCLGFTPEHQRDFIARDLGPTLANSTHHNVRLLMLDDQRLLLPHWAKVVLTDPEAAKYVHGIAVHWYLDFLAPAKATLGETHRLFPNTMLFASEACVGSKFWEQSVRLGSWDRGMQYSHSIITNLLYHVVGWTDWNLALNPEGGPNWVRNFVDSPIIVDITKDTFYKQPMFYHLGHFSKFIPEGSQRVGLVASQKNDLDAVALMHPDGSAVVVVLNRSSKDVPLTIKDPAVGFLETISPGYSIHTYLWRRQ
In short: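 Normal human glucocerebrosidase (0.2 nM) with blue fluorogenic substrate (80 uM final) in citrate/phosphate pH 5.9 with 10mM sodium taurocholate, 0.01% tween-20; 40 min RT, NaOH/glycine stop; fluorescence Ex 365/Em 440; AC50 from a titration from 0.6 nM upwards.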

[2] = AP1 Signaling Pathway (AID 357; active means well fitted curve in either direction with a large enough effect, not every such curve was filed as active;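 further: ME-180 reporter cells stimulated with EGF at its EC50 level; on the % scale 0 is the no-effect control and ±100 the full control effect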); conditions: ME-180 AP-1-bla reporter, EGF-induced, beta-lactamase ratio, 5 h; at 7.69 µM (top of the series) unless noted
In short: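 Titration-series screen for positive or negative modulators of EC50 EGF-induced signaling in ME-180 cells carrying an AP-1-driven beta-lactamase reporter. After 5 hours at 37 degrees Celsius, CCF4 460nm/530nm emission ratio gave %Activity; AC50 values derived.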

[3] = NFAT Signaling Pathway (AID 444; active means well fitted curve in either direction with a large enough effect, not every such curve was filed as active;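 further: carbachol stimulus at about its EC50 of 1 µM final; on the % scale 0 is the no-effect control and ±100 the full control effect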); conditions: Jurkat NFAT-bla M1, carbachol, beta-lactamase ratio, 5 h; at 7.69 µM (top of the series) unless noted
In short: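 Read-out: CCF4 FRET ratio (460 nm/530 nm) after 1 h RT dye loading, used for %activity and AC50 from titration series. Cells: Jurkat NFAT-β-lactamase/M1 line, treated with compound plus 1 uM carbachol for 5 h, 37 °C.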

[4] = Stat Signaling Pathway (AID 446; active means well fitted curve in either direction with a large enough effect, not every such curve was filed as active;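 further: ME-180 cervical cancer cells given 40 pM IL-6 alongside compound; SIE-controlled beta-lactamase reporter measured as 460/530 nm FRET emission ratio; on the % scale 0 is the no-effect control and ±100 the full control effect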); conditions: ME-180 SIE beta-lactamase reporter, IL-6 stimulated, 5 h; at 7.69 µM (top of the series) unless noted
In short: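 FRET read-out (405 nm excitation, 460/530 nm emission) of a beta-lactamase reporter under a STAT-inducible element in ME-180 cervical carcinoma cells. Cells with compound receive 40 pM IL-6 for 5 h. Values are normalised to AC90 stimulation and AC90 JAK-inhibitor controls.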

[5] = target: Glucocorticoid receptor (Homo sapiens) (UniProt P04150); test: GR-GFP Redistribution (AID 450;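 active means compounds whose dose series gives a full or clear partial fitted curve of increased nuclear translocation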; further: potency means the concentration at half of the fitted maximal effect); conditions: U2OS GR-GFP nuclear translocation, laser cytometry, 2 h
Sequence of Glucocorticoid receptor (Homo sapiens) (P04150 whole entry, looked up, the tested form may be a part): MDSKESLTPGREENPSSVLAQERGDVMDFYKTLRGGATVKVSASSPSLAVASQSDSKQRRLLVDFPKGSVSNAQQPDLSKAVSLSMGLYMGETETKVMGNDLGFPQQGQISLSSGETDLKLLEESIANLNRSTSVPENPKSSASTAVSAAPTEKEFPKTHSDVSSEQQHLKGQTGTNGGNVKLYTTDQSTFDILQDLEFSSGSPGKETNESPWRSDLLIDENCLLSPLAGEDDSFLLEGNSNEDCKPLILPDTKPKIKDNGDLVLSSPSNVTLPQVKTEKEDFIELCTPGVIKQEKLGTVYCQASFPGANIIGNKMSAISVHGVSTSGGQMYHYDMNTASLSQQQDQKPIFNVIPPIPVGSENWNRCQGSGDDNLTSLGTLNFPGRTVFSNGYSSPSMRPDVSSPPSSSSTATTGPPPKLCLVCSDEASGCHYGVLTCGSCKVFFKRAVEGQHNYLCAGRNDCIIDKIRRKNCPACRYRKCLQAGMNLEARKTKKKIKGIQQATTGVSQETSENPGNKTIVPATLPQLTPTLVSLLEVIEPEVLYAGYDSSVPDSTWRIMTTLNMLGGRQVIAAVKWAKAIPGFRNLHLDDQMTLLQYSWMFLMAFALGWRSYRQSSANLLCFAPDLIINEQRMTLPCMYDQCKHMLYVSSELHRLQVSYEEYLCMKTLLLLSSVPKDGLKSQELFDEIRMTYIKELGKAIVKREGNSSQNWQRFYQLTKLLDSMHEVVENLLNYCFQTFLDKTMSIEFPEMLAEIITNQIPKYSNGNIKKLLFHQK

[6] = target: Glucocorticoid receptor (Homo sapiens) (UniProt P04150); test: GR-EFC Redistribution (AID 451; calls by dose curve; further: potency means the concentration at half of the fitted maximal effect); conditions: CHO-K1 GR-EFC translocation, beta-gal luminescence, 2 h
In short: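 Translocation of GR-ED fusion to nuclear EA restores b-gal, read by luminescence after 1 h room-temperature detection. Engineered CHO-K1 biosensor cells, 1,000/well, exposed 2 h at 37 C to titrations up to 46 uM final.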

[7] = target: Mitogen-activated protein kinase 10 (Mus musculus) (UniProt Q61831); test: JNK3 AlphaScreen Assay (AID 530; active means well fitted curve in either direction with a large enough effect, not every such curve was filed as active;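 further: kinase came from lysate of stimulated human HepG2 cells; signal reports phosphorylation of biotinylated GST-cJun 1-79 at Ser73 with 10 µM ATP; on the % scale 0 is the no-effect control and ±100 the full control effect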); conditions: JNK3 lysate, c-Jun phosphorylation; series mostly up to 57.1 µM
In short: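 qHTS titrations with 15 min compound pre-incubation before adding ATP (10 uM final). Read-out: AlphaScreen of Ser73-phosphorylated biotin-GST-cJun using HepG2 lysate JNK3 activated by IL-1β and TNFα.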

[8] = target: 3',5'-cyclic-AMP phosphodiesterase 4B (Homo sapiens) (UniProt Q07343); test: qHTS Assay for Inhibitors of PDE-IV (AID 607; active means well fitted activation curve with a large enough effect in the main read-out, with a control signal flat, not every such curve was filed as active; further: % of control where 0% means no effect); conditions: HEK293 ACTOne CNG channel cells, membrane potential fluorescence; series mostly up to 22.9 µM
Sequence of 3',5'-cyclic-AMP phosphodiesterase 4B (Homo sapiens) (Q07343 whole entry, looked up): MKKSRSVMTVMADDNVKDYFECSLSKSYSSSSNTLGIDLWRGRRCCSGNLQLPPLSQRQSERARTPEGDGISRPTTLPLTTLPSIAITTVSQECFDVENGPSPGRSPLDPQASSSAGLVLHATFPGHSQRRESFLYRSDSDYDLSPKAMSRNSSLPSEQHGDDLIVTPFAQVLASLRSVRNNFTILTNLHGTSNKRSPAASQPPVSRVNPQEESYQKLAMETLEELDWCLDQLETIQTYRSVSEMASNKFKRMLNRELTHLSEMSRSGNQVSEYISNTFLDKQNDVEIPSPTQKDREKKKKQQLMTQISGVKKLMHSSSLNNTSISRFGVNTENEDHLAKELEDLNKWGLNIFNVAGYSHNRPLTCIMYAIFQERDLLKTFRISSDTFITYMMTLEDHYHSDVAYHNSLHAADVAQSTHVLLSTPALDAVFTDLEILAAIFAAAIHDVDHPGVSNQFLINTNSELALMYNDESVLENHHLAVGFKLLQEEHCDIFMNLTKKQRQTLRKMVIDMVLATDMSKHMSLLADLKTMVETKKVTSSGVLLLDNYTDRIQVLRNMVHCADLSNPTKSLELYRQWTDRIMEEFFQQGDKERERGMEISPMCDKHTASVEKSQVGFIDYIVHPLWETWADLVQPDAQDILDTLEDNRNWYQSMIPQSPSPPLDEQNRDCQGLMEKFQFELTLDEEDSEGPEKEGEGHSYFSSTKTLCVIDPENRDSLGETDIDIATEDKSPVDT
In short: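 Cell-based read-out of cAMP via a modified cyclic nucleotide-gated channel and membrane potential dye (535/590 nm) in HEK293 cells expressing PDE4 endogenously. Compounds tested up to 22.9 uM final; 100 uM RO 20-1724 reference.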

[9] = qHTS Assay for Identification of Small Molecule Agonists for Hypoxia Response Element Signaling Pathway (AID 914; active means well fitted activation curve with a large enough effect in the signal ratio, with a control signal flat, not every such curve was filed as active; the % refers to the signal ratio; further: potency means the concentration at half of the fitted maximal effect; on activation: % of control where 0% means no effect); conditions: ME-180 (cervical carcinoma) HRE-bla reporter, beta-lactamase ratio, CoCl2, 17 h; activation: stronger effect = higher value
In short: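 HRE-bla ME-180 cells with beta-lactamase reporter under hypoxia response element, compounds with EC50 CoCl2 for 17 hours at 37 C. CCF4 substrate, 460nm/530nm emission ratio gave %Activity; AC50 from titration series.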

[10] = qHTS Assay for Lipid Storage Modulators (AID 1519; calls by dose curve); conditions: Drosophila S3 cells, BODIPY lipid droplet/cell ratio, laser cytometry, cells loaded with oleic acid; for activity change, negative = inhibition: at 57.5 µM (top of the series)
In short: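 Cells seeded at 5,000 per well were treated with compounds over a concentration series and loaded with oleic acid (400 uM, as added). Lipid droplet fluorescence (488 nm excitation, 500-530 nm channel) was read by laser-scanning cytometry and normalized to 20 uM Triacsin C.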

[11] = target: Dual specificity protein kinase CLK4 (Homo sapiens) (UniProt Q9HAZ1); test: qHTS Assay for Inhibitors of CDC-like Kinase 4 (Kinase-Glo Assay) (AID 1770); conditions: recombinant Clk4, Kinase-Glo ATP depletion luminescence; series mostly up to 66.7 µM; further: on the % scale 0 is the no-effect control and ±100 the full control effect; nearly all actives have a fitted effect of over 65% in size
Sequence of Dual specificity protein kinase CLK4 (Homo sapiens) (Q9HAZ1 whole entry, looked up): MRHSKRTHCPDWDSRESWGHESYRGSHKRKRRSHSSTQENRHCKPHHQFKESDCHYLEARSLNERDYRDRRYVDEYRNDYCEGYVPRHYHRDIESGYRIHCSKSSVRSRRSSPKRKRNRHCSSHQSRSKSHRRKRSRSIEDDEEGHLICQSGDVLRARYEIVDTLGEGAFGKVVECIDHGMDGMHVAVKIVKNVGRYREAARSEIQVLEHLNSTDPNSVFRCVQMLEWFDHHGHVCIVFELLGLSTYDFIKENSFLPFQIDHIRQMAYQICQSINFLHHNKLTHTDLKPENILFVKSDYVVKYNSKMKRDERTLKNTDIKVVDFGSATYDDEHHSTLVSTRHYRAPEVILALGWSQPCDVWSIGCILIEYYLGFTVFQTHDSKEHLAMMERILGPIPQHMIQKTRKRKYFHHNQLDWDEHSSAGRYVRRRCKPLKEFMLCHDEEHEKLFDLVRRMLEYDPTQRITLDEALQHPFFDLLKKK
In short: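 Recombinant human Clk4 (25 nM) phosphorylated RS repeat peptide (100 uM) with 1 uM ATP in Tris pH 7.5/MgCl2/EGTA/DTT/Triton buffer for 4.5 h at room temperature. Residual ATP was quantified by Kinase-Glo luciferase luminescence.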

[12] = target: Dual specificity protein kinase CLK4 (Homo sapiens) (UniProt Q9HAZ1); test: qHTS Assay for Inhibitors of CDC-like Kinase 4 (ADP-Glo Assay) (AID 1771); conditions: recombinant CLK4, ADP-Glo luminescence; series mostly up to 80 µM; further: on the % scale 0 is the no-effect control and ±100 the full control effect; nearly all actives have a fitted effect of over 70% in size
In short: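 Compounds are pin-transferred onto substrate mix (100 uM RS peptide, 1 uM ATP), then 25 nM Clk4 is added. After 1 hr at room temperature, ADP-Glo reagent runs 45 min, detection reagent 30 min, then luminescence is read.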

[13] = target: Dual specificity protein kinase CLK4 (Homo sapiens) (UniProt Q9HAZ1); test: qHTS Assay for Inhibitors of CDC-like Kinase 4 (ADP-FP Assay) (AID 1795); conditions: Transcreener ADP fluorescence polarization; series mostly up to 50 µM; further: on the % scale 0 is the no-effect control and ±100 the full control effect; nearly all actives have a fitted effect of over 60% in size
In short: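 Recombinant human Clk4 (6.25 nM) phosphorylated RS repeat peptide (100 uM) with 1 uM ATP in Tris pH 7.5/MgCl2/EGTA/DTT/Triton buffer for one hour. ADP was quantified by Transcreener competitive fluorescence polarization against an ADP calibration curve.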

[14] = target: Ubiquitin carboxyl-terminal hydrolase 1 (Homo sapiens) (UniProt O94782); test: Inhibitors of USP1/UAF1: Pilot qHTS (AID 504865); conditions: purified USP1/UAF1, Ub-rhodamine cleavage fluorescence; series mostly up to 54.9 µM;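 further: rhodamine fluorescence freed from ubiquitin-rhodamine substrate followed over time; top concentration of the series differs between compounds; on the % scale 0 is the no-effect control and ±100 the full control effect; nearly all actives have a fitted effect of over 35% in size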
Sequence of Ubiquitin carboxyl-terminal hydrolase 1 (Homo sapiens) (O94782 whole entry, looked up): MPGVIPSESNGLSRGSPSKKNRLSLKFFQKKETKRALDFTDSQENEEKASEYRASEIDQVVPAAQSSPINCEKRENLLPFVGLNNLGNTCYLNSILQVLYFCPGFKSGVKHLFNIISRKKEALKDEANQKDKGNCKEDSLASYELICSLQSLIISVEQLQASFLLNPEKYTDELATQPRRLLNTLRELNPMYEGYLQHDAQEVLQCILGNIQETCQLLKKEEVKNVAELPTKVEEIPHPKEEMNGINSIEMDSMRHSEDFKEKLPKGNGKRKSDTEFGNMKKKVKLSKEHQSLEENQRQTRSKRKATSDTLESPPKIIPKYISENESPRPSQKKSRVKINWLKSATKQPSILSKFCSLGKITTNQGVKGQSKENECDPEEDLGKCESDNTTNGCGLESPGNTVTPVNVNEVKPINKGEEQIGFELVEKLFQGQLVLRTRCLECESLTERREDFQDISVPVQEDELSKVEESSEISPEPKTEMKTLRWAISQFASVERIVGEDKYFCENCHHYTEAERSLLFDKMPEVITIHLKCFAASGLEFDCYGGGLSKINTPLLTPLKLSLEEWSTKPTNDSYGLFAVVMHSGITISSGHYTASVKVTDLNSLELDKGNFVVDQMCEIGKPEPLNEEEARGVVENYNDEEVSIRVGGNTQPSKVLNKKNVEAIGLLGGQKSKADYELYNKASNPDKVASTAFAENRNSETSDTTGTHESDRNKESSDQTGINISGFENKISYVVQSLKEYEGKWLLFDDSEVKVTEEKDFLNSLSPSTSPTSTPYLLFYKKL
In short: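 USP1/UAF1 complex (1nM) preincubated with compound 15 min at room temperature, then Ub-Rho substrate (150nM final) added. Fluorescence read kinetically at 480/540 nm, 6 reads every 60 seconds. Buffer: 50mM HEPES pH 7.8, 0.5mM EDTA, 0.1 mg/ml BSA, 1mM TCEP, 0.01% Tween-20.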

[15] = Primary qHTS for small molecule stabilizers of the endoplasmic reticulum resident proteome: Secreted ER Calcium Modulated Protein (SERCaMP) assay (AID 1508630); conditions: SH-SY5Y GLuc-SERCaMP (Gaussia luciferase released on ER calcium loss) secretion, thapsigargin, luminescence; series mostly up to 38.4 µM; further: on the % scale 0 is the no-effect control and ±100 the full control effect
In short: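 The SH-SY5Y reporter protocol was run at 3 concentrations up to 38.3 uM (primary) or 11 concentrations (follow-up): 16 h compound, 100 nM thapsigargin for 4 h, then extracellular luciferase luminescence.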

[16] = target: Cytochrome P450 3A4 (Homo sapiens) (UniProt P08684); test: qHTS Assay for Inhibitors and Substrates of Cytochrome P450 3A4 (AID 884); conditions: recombinant CYP3A4, Luciferin-PPXE luminescence; series mostly up to 57.1 µM; further: potency means the concentration at half of the fitted maximal effect; nearly all actives have a fitted effect of over 50% in size
Sequence of Cytochrome P450 3A4 (Homo sapiens) (P08684 whole entry, looked up): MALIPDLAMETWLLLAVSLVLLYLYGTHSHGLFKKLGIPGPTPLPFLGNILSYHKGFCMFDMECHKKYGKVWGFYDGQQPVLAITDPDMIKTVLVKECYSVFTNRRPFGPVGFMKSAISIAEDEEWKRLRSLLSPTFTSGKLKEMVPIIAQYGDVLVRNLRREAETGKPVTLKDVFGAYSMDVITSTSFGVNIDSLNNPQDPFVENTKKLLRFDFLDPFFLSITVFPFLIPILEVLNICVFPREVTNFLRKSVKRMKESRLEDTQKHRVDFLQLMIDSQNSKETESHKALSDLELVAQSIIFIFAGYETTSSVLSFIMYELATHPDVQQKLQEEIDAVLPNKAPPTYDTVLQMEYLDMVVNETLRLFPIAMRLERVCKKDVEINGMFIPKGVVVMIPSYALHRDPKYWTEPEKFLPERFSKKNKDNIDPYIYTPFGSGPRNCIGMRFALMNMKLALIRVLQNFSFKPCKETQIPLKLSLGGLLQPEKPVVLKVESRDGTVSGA
In short: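 Luminescent readout of luciferin produced by CYP3A4 (20 nM) dealkylation of Luciferin-PPXE, 25 uM (its KM). NADPH-driven reaction ran 60 min at RT after 10 min compound preincubation; data scaled to 57 uM ketoconazole as 100% inhibition.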

[17] = target: Cytochrome P450 3A4 (Homo sapiens) (UniProt P08684); test: qHTS Assay for Activators of Cytochrome P450 3A4 (AID 885); conditions: recombinant CYP3A4, Luciferin-PPXE luminescence, 60 min; series mostly up to 57.1 µM; further: nearly all actives have a fitted effect of over 65% in size
In short: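 Luminescent readout of luciferin formed from 25 uM Luciferin-PPXE (KM level) by 20 nM CYP3A4 in 200 mM KPO4, with 60 min NADPH-driven reaction at room temperature after 10 min compound exposure. Ketoconazole (57 uM) defined 100% inhibition.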

[18] = target: Cytochrome P450 1A2 (Homo sapiens) (UniProt P05177); test: p450-cyp1a2 (AID 410; calls by dose curve;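 further: -100% = full effect of reference inhibitor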); conditions: recombinant CYP1A2, luciferin-ME demethylation, luminescence; series mostly up to 57 µM
Sequence of Cytochrome P450 1A2 (Homo sapiens) (P05177 whole entry, looked up): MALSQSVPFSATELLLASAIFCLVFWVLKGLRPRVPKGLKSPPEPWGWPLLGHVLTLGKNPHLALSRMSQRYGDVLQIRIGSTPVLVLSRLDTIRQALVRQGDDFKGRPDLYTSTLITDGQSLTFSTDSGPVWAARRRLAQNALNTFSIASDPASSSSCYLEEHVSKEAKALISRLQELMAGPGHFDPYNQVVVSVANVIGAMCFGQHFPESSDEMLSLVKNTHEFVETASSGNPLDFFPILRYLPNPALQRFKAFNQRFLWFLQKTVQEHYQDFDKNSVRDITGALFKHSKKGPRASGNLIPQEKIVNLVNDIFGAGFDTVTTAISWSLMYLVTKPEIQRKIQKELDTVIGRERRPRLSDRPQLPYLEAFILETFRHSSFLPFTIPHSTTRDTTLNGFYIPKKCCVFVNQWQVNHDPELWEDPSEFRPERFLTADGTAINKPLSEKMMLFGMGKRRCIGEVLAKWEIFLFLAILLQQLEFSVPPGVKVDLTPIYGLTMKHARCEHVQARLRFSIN
In short: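 O-Demethylation of luciferin 6' methyl ether by human CYP1A2 is monitored as luciferase luminescence. Substrate sits at Km (100uM); enzyme is 20nM. Values are scaled to 57 uM furafylline as maximal inhibition.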

[19] = measured here: cell count channel max response
[20] = measured here: lipid channel max response

COc1cccc(Cn2c(=O)c(C)nc3cnc(OC)nc32)c1
inactive: Potency [1] > 11.4 µM | activity change, negative = inhibition [2] -5.98% | activity change, negative = inhibition [3] 5.79% | activity, negative = inhibition [4] -2.86% | Potency [5] > 9.22 µM | Potency [6] > 46 µM | outcome [7] | Potency [8] | activation [9] 12.8% | activity change, negative = inhibition [10] 5.06% | Potency [11] | Potency [12] | Potency [13] | Potency [14] | Potency [15]
19.3%: max response [10, 20]
15.1%: max response [10, 19]

O=c1c(-c2ccccc2)nc2cnc(Nc3ccccc3)nc2n1Cc1cccs1
4.81%: max response [10, 20]
inactive: Potency [1] > 11.4 µM | activity change, negative = inhibition [2] -15.4% | Potency [5] > 9.22 µM | Potency [6] > 46 µM | outcome [7] | activity change, negative = inhibition [10] -3.34% | Potency [11] | Potency [12] | Potency [13] | Potency [14] | Potency [15]
8.31%: max response [10, 19]

Cc1cnc(CNc2ncncc2-c2cccnc2)cn1
29.4%: max response [10, 19]
inactive: Potency [1] > 11.4 µM | activity change, negative = inhibition [2] 12.8% | activity change, negative = inhibition [3] -0.272% | activity, negative = inhibition [4] 0.806% | Potency [5] > 46 µM | Potency [6] > 46 µM | outcome [7] | Potency [8] | activity change, negative = inhibition [10] 5.94% | Potency [11] | Potency [12] | Potency [13] | Potency [14] | Potency [15]
33.4%: max response [10, 20]

Cc1noc(C)c1-c1cncnc1NCCN1CCOCC1
inactive: Potency [1] > 11.4 µM | activity change, negative = inhibition [2] 4.2% | activity change, negative = inhibition [3] -5.64% | activity, negative = inhibition [4] -2.23% | Potency [5] > 46 µM | Potency [6] > 46 µM | outcome [7] | Potency [8] | Potency [17] | activity change, negative = inhibition [10] 3.95% | Potency [11] | Potency [12] | Potency [13] | Potency [14] | Potency [15]
12.2%: max response [10, 19]
active: Potency [16] 6.31 µM
14.6%: max response [10, 20]

COc1ccc(-c2nc3cnc(Nc4ccccc4)nc3n(Cc3cccs3)c2=O)cc1
23.8%: max response [10, 19]
inactive: Potency [1] > 11.4 µM | activity change, negative = inhibition [2] 19.7% | activity change, negative = inhibition [3] 23.4% | Potency [5] > 9.22 µM | Potency [6] > 46 µM | outcome [7] | Potency [8] | activity change, negative = inhibition [10] 0.81% | Potency [11] | Potency [12] | Potency [13] | Potency [14] | Potency [15]
23.5%: max response [10, 20]
active: Potency [9] 3.16 µM

COCCNc1ncnc2ccc(-c3ccc(C(=O)N(C)C)cc3)cc12
inactive: Potency [1] > 11.4 µM | Potency [18] | activity change, negative = inhibition [3] 11.8% | activity, negative = inhibition [4] 0.699% | Potency [5] > 46 µM | Potency [6] > 46 µM | outcome [7] | Potency [8] | Potency [17] | activity change, negative = inhibition [10] -0.0247% | Potency [11] | Potency [12] | Potency [13] | Potency [14] | Potency [15]
4.77%: max response [10, 19]
3.74%: max response [10, 20]
